In all, about 69,000 compounds went through this assay and about 50 (0.07%) showed an effect of 50% or more. The list comes from a sample in which strong results are over-represented; it also holds similar structures and randomly drawn compounds.

The target in this experiment is Lysine--tRNA ligase (Plasmodium falciparum (isolate 3D7)) (UniProt Q8IDJ8). The experiment can be described thus: Pf-KRS-1 (Lysyl-RNA Synthetase-1, KRS-1, cytosolic KRS) from Plasmodium falciparum. Inhibitor assay, 384 well plate, luminescence read. The following applies: 30 µM. Further details: scale not given: in the data most compounds retested in dose-response had high values. The class given is functional.
Chain of Lysine--tRNA ligase (Plasmodium falciparum (isolate 3D7)) (Q8IDJ8 1-583): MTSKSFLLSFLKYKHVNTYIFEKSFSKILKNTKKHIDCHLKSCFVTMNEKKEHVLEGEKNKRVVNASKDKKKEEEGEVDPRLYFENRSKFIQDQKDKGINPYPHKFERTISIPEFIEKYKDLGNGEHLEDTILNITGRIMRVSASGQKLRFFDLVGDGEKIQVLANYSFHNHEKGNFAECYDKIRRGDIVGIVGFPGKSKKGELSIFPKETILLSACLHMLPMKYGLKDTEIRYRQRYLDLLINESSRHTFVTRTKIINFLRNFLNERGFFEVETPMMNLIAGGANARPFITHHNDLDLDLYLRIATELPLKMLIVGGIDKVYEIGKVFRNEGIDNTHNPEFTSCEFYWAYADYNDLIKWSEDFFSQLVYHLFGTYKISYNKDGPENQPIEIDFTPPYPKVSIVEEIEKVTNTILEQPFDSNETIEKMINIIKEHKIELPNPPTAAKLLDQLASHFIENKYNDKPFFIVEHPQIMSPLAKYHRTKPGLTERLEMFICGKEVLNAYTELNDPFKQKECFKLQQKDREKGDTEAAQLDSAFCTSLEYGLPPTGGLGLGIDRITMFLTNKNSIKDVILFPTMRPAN
As for `CCO[C@@H]1CN(S(=O)(=O)c2cn(C)cn2)[C@@H]2CCCO[C@@H]21`, the Percent Effect was 3.16%.

In the case of `COCCN(C(=O)c1cnccn1)c1nc2c(s1)CCc1c-2cnn1C`, the Percent Effect was 8.73%.

Take `Cc1cccc(NC2CCc3c2[nH]c(=O)n(C2CCCCC2)c3=O)c1C` (stereo not drawn): the Percent Effect was 32.2%.

Turning to `COCCN1C(=O)[C@H]2CC[C@@H]1CN(S(=O)(=O)c1ccc(OC)cc1)C2`, the Percent Effect was 5.86%.

In the case of `Cn1cc(NC(=O)N2CCCC2c2cccnc2)ccc1=O` (stereo not drawn), the Percent Effect turned out to be 4.14%.

On to `Cc1cccc(CO[C@H]2CN(c3nnc(C)s3)[C@@H]3CCCO[C@H]23)n1`, for which the Percent Effect was determined as 3.74%.

Take `COc1ccccc1C1CC(=O)Nc2nc(N3CCCCC3)sc21` (stereo not drawn): the Percent Effect is 84.3%.

`CC(O)(CNc1ccc(Cl)c(C#N)n1)c1ccsc1` (stereo not drawn): the Percent Effect is 59%.

Turning to `Cn1ncc2c1NC(=O)CC2c1ccc(Cl)cc1Cl` (stereo not drawn), the Percent Effect amounted to 9.51%.

As for `O=C(Nc1cnccn1)[C@H]1C[C@H]2OCC[C@H]2N(c2ncc(F)cn2)C1`, the Percent Effect amounted to 11.9%.

On to `c1ccc(CO[C@@H]2CN(Cc3ccoc3)[C@@H]3COC[C@@H]32)nc1`, for which the Percent Effect came to -0.514%.

On to `CN(Cc1ccco1)[C@@H]1CN(CC2CCOCC2)C[C@@H]2CCCO[C@@H]21`, for which the Percent Effect is -0.34%.

In the case of `CC(NC(=O)C1=NN(C)C(=O)CC1)c1ccccc1Cl` (stereo not drawn), the Percent Effect stood at 7.44%.

As for `COC(=O)c1ccc(CNC(=O)Nc2ccc(=O)n(C)c2)cc1`, the Percent Effect was -0.542%.

Take `Cc1ncsc1CN1C[C@H]2OCC[C@H]2[C@H](C(=O)NCC2CC2)C1`: the Percent Effect was determined as 0.98%.

For the compound `O=C1CO[C@H]2CN(C3CCOCC3)C[C@H]2N1Cc1ccccn1`, the Percent Effect is 2.85%.

With `CNC(=O)N1CC[C@H]2N(C)CC[C@@]2(C(=O)N2CCOCC2)CC1`, the Percent Effect turned out to be 5.59%.

As to `Cn1ncc2c1NC(=O)CC2c1ccccc1Br` (stereo not drawn), the Percent Effect amounted to 1.2%.

Take `CCO[C@@H]1CC[C@H]2[C@H]1OCCN2Cc1ccoc1`: the Percent Effect was 2.1%.

Turning to `CC(C)C1CCCN1C(=O)Nc1ccc(=O)n(C)c1` (stereo not drawn), the Percent Effect stood at 81%.

For `CC1CCC(N2Cc3nc(N)ncc3C2=O)CC1` (stereo not drawn), the Percent Effect came to 73.8%.

As for `COc1ccccc1C1CC(=O)Nc2c1c(=O)[nH]n2C(C)C` (stereo not drawn), the Percent Effect amounted to -1.35%.

As for `CC(C)Oc1ccccc1C1CC(=O)Nc2c1cnn2C` (stereo not drawn), the Percent Effect was determined as 1.57%.

Consider `CC(C)CN1Cc2nc(N)ncc2C1=O`, for which the Percent Effect is 91.2%.

`c1coc(-c2nc3c(c(N4CCCN5CCC[C@H]5C4)n2)CCNCC3)c1`: the Percent Effect turned out to be 0.644%.

For `Cc1ccc(S(=O)(=O)N2C[C@@H]3C[C@@H](NC(=O)C(C)(C)C)[C@@H]3C2)cc1`, the Percent Effect is 6.48%.

Turning to `CO[C@@H]1CCN(S(=O)(=O)c2cccnc2)[C@@H]2CN(CC3CC3)C[C@@H]21`, the Percent Effect turned out to be 4.3%.

For the compound `CO[C@H]1CC[C@H]2[C@H]1OCCN2C(=O)CC1=CCCCC1`, the Percent Effect was found to be 18.1%.

`Fc1cnc(N2CCO[C@H]3CN(CC4CCC4)C[C@H]32)nc1`: the Percent Effect turned out to be -1.14%.

`Cn1cc(NC(=O)N2CCCC2c2ccccn2)ccc1=O` (stereo not drawn): the Percent Effect turned out to be 78.9%.

With `Cc1noc(C)c1CN1CC[C@H]2[C@H]1CCN2CC1CCOCC1`, the Percent Effect amounted to 59%.

On to `COc1cccc(-c2n[nH]c3c2CN(C(=O)c2cccc(=O)[nH]2)CC3)c1`, for which the Percent Effect was 55.1%.

Regarding `CCCN(C(=O)c1ccccn1)c1nc2c(s1)CCc1c-2cnn1C`, the Percent Effect worked out at 50.4%.

With `COC(=O)c1ccc2ccn(CC3COCCO3)c(=O)c2c1` (stereo not drawn), the Percent Effect amounted to 26.4%.

Take `COc1cccc(-c2n[nH]c3c2CN(C(=O)c2ccncc2)CC3)c1`: the Percent Effect is 0.631%.

For the compound `COc1ccc(OC)c(C2SCC(=O)Nc3n[nH]cc32)c1` (stereo not drawn), the Percent Effect worked out at 4.67%.

For the compound `COCc1nc2cc(NCc3csc(C)n3)ccc2o1`, the Percent Effect amounted to 10.7%.

With `COc1cccc(CN2C[C@H]3CCNCC[C@H]3S2(=O)=O)c1`, the Percent Effect came out at -2.39%.

With `Cc1cc(=O)n(C)cc1NC(=O)Cc1cccc(F)c1`, the Percent Effect was found to be 19.8%.

With `O=c1c(CN2CCOCC2)coc2ccc(Cl)cc12`, the Percent Effect came to 28.3%.

In the case of `Cc1noc(C)c1CN1CC[C@H]2[C@@H]1CCC(=O)N2CC1CCOCC1`, the Percent Effect is 3.41%.

`CSCC[C@H]1CN2CCC[C@H]2CN1Cc1coc2ccc(C)cc2c1=O`: the Percent Effect stood at -1.05%.

Regarding `Cc1noc([C@H]2CC[C@@H]3[C@@H](CCN3S(C)(=O)=O)O2)n1`, the Percent Effect is 4.83%.

Turning to `Cc1ncncc1C(=O)N1C[C@H]2CC[C@@H]1CN(C(=O)c1ccncc1)C2`, the Percent Effect was 4.91%.

`CCCn1nc2c(cc1=O)CN(CC1CCCCO1)CC2` (stereo not drawn): the Percent Effect is 8.29%.

With `Cc1ccc(S(=O)(=O)N2C[C@@H]3CCN[C@@H]3C2)cc1`, the Percent Effect came out at 2.57%.

`O=C(Nc1ccccc1)[C@H]1C[C@@H]2CN(S(=O)(=O)c3ccccc3)C[C@H]1O2`: the Percent Effect was determined as 1.2%.

On to `Cc1cccc(CN2C[C@@H]3OCCN(S(=O)(=O)N(C)C)[C@@H]3C2)c1`, for which the Percent Effect is 2.13%.

With `O=C(c1c[nH]nn1)N1CCCC1C1CCCCC1` (stereo not drawn), the Percent Effect is 85.6%.

In the case of `COc1cccc(-c2n[nH]c3c2CN(C(=O)c2cc(C)n(C)n2)CC3)c1`, the Percent Effect stood at -1.18%.

As to `O=C([C@H]1CCS(=O)(=O)[C@@H]2CN(Cc3ccc(F)cc3)C[C@H]12)N1CCCC1`, the Percent Effect is 7.12%.

For `Cc1ccc(-c2noc(CN3CCc4nn(C)c(=O)cc4C3)n2)cc1`, the Percent Effect came to 1.64%.

As to `Cn1cc(NC(=O)N2CCC(CN3CCCC3)CC2)ccc1=O`, the Percent Effect came out at 0.985%.

In the case of `O=c1[nH]c2c(c(=O)n1C1CCCCC1)CCC2Nc1ccccc1` (stereo not drawn), the Percent Effect stood at 24.4%.

Turning to `O=c1[nH]c2c(c(=O)n1C1CCCCC1)CCC2NCCc1ccccc1` (stereo not drawn), the Percent Effect was 55.6%.

As to `N#Cc1cccc(C(=O)Nc2ccc([C@@H](O)[C@H]3COCC(=O)N3)cc2)c1`, the Percent Effect was 5.33%.

Regarding `COC(=O)c1ccc2ccn(CC3CCCO3)c(=O)c2c1` (stereo not drawn), the Percent Effect was determined as 12.9%.

On to `O=C(c1cnc2[nH]c(=O)[nH]c(=O)c2c1)N1CCCC1C1CCCCC1` (stereo not drawn), for which the Percent Effect came out at 2.68%.

Source of the values: ChEMBL document CHEMBL3988442, “University of Dundee, Small-Polar-MMV Screening Library” (2021).
